In all, about 650,000 compounds went through this assay and about 6,800 (1%) were called active. The list comes from a sample in which actives are over-represented; it also holds similar structures and randomly drawn compounds. A number with no mark means an inactive call. Cut-off read from the data, not from the text of the source: active = activation above about 4.9%; inactive = the rest.
Target: G-protein coupled receptor 151 (Homo sapiens) (UniProt Q8TDV0)
Assay: activators of human GPR151, primary screen, cell-based, PathHunter beta-arrestin, luminescence (AID 1508602);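 note: 0% = median of compound wells and 100% = cells with positive control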
Conditions: PathHunter beta-arrestin GPR151 cells, at 11.2 µM, active compounds read high

Sequence of G-protein coupled receptor 151 (Homo sapiens) (Q8TDV0 whole entry, looked up): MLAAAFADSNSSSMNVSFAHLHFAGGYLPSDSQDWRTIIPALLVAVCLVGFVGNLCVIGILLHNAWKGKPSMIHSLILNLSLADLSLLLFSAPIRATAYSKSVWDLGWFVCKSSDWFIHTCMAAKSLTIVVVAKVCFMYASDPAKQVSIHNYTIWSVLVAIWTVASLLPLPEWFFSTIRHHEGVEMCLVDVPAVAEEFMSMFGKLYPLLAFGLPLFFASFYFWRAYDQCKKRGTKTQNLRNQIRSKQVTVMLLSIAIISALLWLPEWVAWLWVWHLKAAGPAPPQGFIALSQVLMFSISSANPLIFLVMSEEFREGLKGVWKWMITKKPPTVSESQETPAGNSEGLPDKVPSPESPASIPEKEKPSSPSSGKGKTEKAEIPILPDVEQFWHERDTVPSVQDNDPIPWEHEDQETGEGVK

In order of falling activation:
1. CC(C)(C)c1ccc(S(=O)(=O)ON2C(=O)c3ccccc3C2=O)cc1  3.8%
2. CCOC(=O)c1[nH]c2ccc(OC)cc2c1NC(=S)N1CCN(c2ncccn2)CC1  2.39%
3. CCCCSC1=C(C#N)C(c2ccc(OC)cc2)C2=C(CC(C)(C)CC2=O)N1 (stereo not drawn)  1.78%
4. CC(=O)N(c1nc(C=O)cs1)c1ccccc1F  1.55%
5. CC1=C(C(=O)Nc2nc3ccc(Br)cc3s2)C(c2ccccc2C)C2=C(CC(C)(C)CC2=O)N1 (stereo not drawn)  1.38%
6. CCCC(=O)Oc1ccc2c(-c3ccccc3)cc(=O)oc2c1  1.03%
7. CC(C)n1c(Nc2ccc3ncccc3c2)nc2c(N)ncnc21  0.875%
8. Cc1nc(NC(=O)CSc2nnc3c(C)cc4cc5c(cc4n23)OCCO5)sc1C  0.827%
9. Cc1ccc(Cl)cc1NC(=O)C1CC(=O)c2ccccc21 (stereo not drawn)  0.739%
10. CC(C(=O)NC1CCCC1)n1c2ccccc2c2cn[nH]c(=O)c21 (stereo not drawn)  0.687%
11. Cc1ccc(CNC(=O)CN2C(=O)C3C4C=CC(C4)C3C2=O)o1 (stereo not drawn)  0.668%
12. C=CCN(CC=C)C(=O)CSc1nnc2c3ccccc3n(C)c2n1  0.64%
13. CN1NC2(CCCCC2)N(c2ccccc2)C1=S  0.403%
14. CCSCCOC(=O)C1=C(C)NC2=C(C(=O)CC(c3cccs3)C2)C1c1cc(OC)c(O)c([N+](=O)[O-])c1 (stereo not drawn)  0.362%
15. COc1cccc(-c2nc3nc(C)c(CCC(=O)NC4CCCC4)c(C)n3n2)c1  0.324%
16. c1ccc(CN2CCC(Nc3nnnn3-c3ccccc3)CC2)cc1  0.295%
17. O=C(NCC1OCCCN1S(=O)(=O)c1ccccc1)C(=O)NC1CC1 (stereo not drawn)  0.198%
18. CC(C(=O)NCc1ccc(F)cc1)n1c2ccccc2c2cn[nH]c(=O)c21 (stereo not drawn)  0.149%
19. O=C1NC2(CCN(CC(=O)N3CCCCC3)CC2)Nc2ccccc21  -0.0006%
20. CC(=O)Nc1cccc(-c2csc(C)n2)c1  -0.0322%
21. COc1cc(/C=C2/C(=N)N3N=C(CC(C)C)SC3=NC2=O)ccc1OC(=O)c1ccc(F)cc1  -0.0343%
22. O=C(NCCN1CCOCC1)C(=O)NCC1OCCCN1S(=O)(=O)c1ccccc1 (stereo not drawn)  -0.042%
23. CC(NC(=O)Nc1ccc(Br)cc1Br)(C(F)(F)F)C(F)(F)F  -0.154%
24. COc1ccc(C(=O)Nc2ccc(S(=O)(=O)N(C)C3CCCCC3)cc2)cc1  -0.159%
25. COc1ccc(N2C(=O)C(=O)/C(=C(/O)c3ccccc3)C2c2ccc(Cl)cc2)cc1 (stereo not drawn)  -0.225%
26. CCOc1ccc2c(c1)=C/C(=C\c1[nH]c(=S)[nH]c1O)C(=O)N=2  -0.225%
27. CC(C)(C)CN1CCC(Oc2cccc(C(=O)NCC3CC(=O)N(C4CC4)C3)c2)CC1 (stereo not drawn)  -0.301%
28. S=C(S)NCCc1c[nH]c2ccccc12  -0.43%
29. CC(C)(C)S(=O)(=O)Nc1nccnc1-c1ccc2c(c1)OCO2  -0.466%
30. COc1ccccc1NC(=O)C1CC12CCN(Cc1cccc(OCCO)c1)CC2 (stereo not drawn)  -0.488%
31. O=C(NCCc1c[nH]c2ccccc12)c1cccs1  -0.507%
32. CC(=O)N(C)c1ccc(N=Cc2ccc3ccccc3c2)cc1  -0.522%
33. CC1=C(C(=O)OCc2ccc3c(c2)OCO3)C(c2ccc(Cl)c(Cl)c2)NC(=O)N1 (stereo not drawn)  -0.562%
34. COc1ccc(CCNc2cc(C)nc(NCc3ccc4c(c3)OCO4)n2)cc1  -0.591%
35. CCOC(=O)c1c(NC(=O)CSc2nnc(CNC(=O)Cc3ccc(OC)cc3)n2-c2ccc(F)cc2)sc2c1CCCC2  -0.665%
36. COc1ccc(NC(=O)c2ccc(C(=O)Nc3ccc(OC)cc3)cc2)cc1  -0.694%
37. C=CCn1c2ccccc2c2nnc(SC(CC)C(=O)Nc3nc(C)c(C(=O)OCC)s3)nc21 (stereo not drawn)  -0.843%
38. CC(C)(C)c1ccc(C2/C(=C(/O)c3ccccc3)C(=O)C(=O)N2c2ccc(OCC(=O)O)cc2)cc1 (stereo not drawn)  -0.849%
39. Cc1ccc(N=Cc2c(NCc3ccco3)nc3c(C)cccn3c2=O)cc1  -0.949%
40. CCCNc1ncnc2c1nc(Nc1cccc(N(C)C)c1)n2C(C)C  -1%
41. COc1ccccc1NC(=O)c1sc2ncn(Cc3cccc(Br)c3)c(=O)c2c1C  -1.06%
42. C/C(=N/NC(=O)c1ccccc1)c1ccc(F)cc1  -1.24%
43. Cn1c2ccccc2c2nnc(SCCCCC(=O)Nc3cccc4ccccc34)nc21  -1.31%
44. CCOC(=O)Nc1c(C(=O)OC)[nH]c2ccc(C)cc12  -1.5%
45. Cc1ccccc1Cn1cc(SCC(=O)N2CCCC2)c2ccccc21  -1.67%
46. C[C@@H](c1ccccc1)N1C(=O)[C@H]2[C@H]3[C@H](O)C=CC(=O)[C@@H]3CC[C@H]2C1=O  -1.71%
47. Cn1c2ccccc2c2nnc(SCC(=O)Nc3ccc(Cl)cn3)nc21  -1.79%
48. COCCNC(=S)N1CCN(c2ncccn2)CC1  -1.93%
49. COc1ccccc1N1CCN(CCNC(=O)c2ccc(F)cc2)CC1  -2.55%
50. COc1ccc(CCNc2ncnc3c2nc(Nc2cccc(N(C)C)c2)n3C(C)C)cc1  -3.07%
51. O=C(Nc1nc2ccccc2[nH]1)c1cc(Cl)ccc1Cl  -5.18%

With `CCOC(=O)c1[nH]c2ccc(OC)cc2c1NC(=O)CN(C)C` the activation was 6.75% (active).
With `CSc1ncc(C(=O)NCCc2c[nH]c3ccccc23)c(C)n1` the activation was 4.98% (active).
In the case of `O=C(O)COc1ccc(N2C(=O)C(=O)/C(=C(\O)c3ccccc3)C2c2ccc(Cl)cc2Cl)cc1` (stereo not drawn), the activation is reported as 6.19% (active).
With `COc1ccc(CCNc2cc(C)nc(Nc3cccc(N(C)C)c3)n2)cc1` the activation was 8.12% (active).
For `CC(C)n1c(Nc2ccc3ncccc3c2)nc2c(NC3CC3)ncnc21`, the activation was 7.49% (active).
`COc1ccc(C(=O)Nc2ccc(S(=O)(=O)NC(C)C)cc2)cc1` was tested, and the activation was 5.49% (active).
In the case of `Cc1nc(-c2cccc(NC(=O)C3CC(=O)c4ccccc43)c2)cs1` (stereo not drawn), the activation is reported as 7.17% (active).
`COCCNC(=S)N1CCN(c2ccccc2OC)CC1` was tested, and the activation was 12.1% (active).
With `C=CCn1c2ccccc2c2nnc(SCc3[nH]c(=O)[nH]c3C(=O)CCCCC(=O)OCC)nc21` the activation was 9.28% (active).
With `C=CCNC(=O)C(=O)NCC1OCCCN1S(=O)(=O)c1ccccc1` (stereo not drawn) the activation was 5.93% (active).
`CC(C(=O)NCCN1CCOCC1)n1c2ccccc2c2cn[nH]c(=O)c21` (stereo not drawn) was tested, and the activation was 6.21% (active).
With `Cn1c2ccccc2c2nnc(SCC(=O)Nc3ccc(NC(=O)C4CC4)cc3)nc21` the activation was 7.08% (active).

Source: PubChem BioAssay AID1508602 (The Scripps Research Institute Molecular Screening Center, 2020)
